Each structure is given as a SMILES string. The whole screen tested about 310,000 compounds, of which about 1,000 (0.32%) were called active. The list is a sample of the results. Measured potencies and affinities stand elsewhere. A number with no mark means an inactive call. The rule behind the calls is not given here.

This experiment in a line: PhoP regulon inhibitors, Salmonella typhi PhoP promoter GFP reporter, confirmatory (AID 1850).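 Note: 0% = induced wells with vehicle and 100% = uninduced wells.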 The conditions noted are these: fluorescence, 4 h, at 50 µM, stronger effect = higher value.
For orientation: inhibition means the relative decrease from the control value, in per cent. For the compound `COC(=O)N/N=C/c1ccc([N+](=O)[O-])o1`, the inhibition was 10.7%. With `CCOC(=O)N/N=C/c1ccc(C)o1`, the inhibition is -0.31%. As to `Cc1ccc2c(c1)C(=O)CC(O)(C(F)(F)F)O2` (configuration not stated), the inhibition is -10.7%.

For the compound `COc1ccc(OC(=O)c2cc3ccccc3o2)cc1`, the inhibition is 3.29%. For the compound `O=C(Nc1ccccc1)c1ccc(OC(=O)c2cc3ccccc3o2)cc1`, the inhibition is 1.84%.

For `CC(=O)Nc1cccc(C(=O)Nc2cccnc2)c1`, the inhibition was 5.55%. Regarding `Nc1cn(C2OC(CO)C(O)C2O)c(=O)[nH]c1=O` (configuration not stated), the inhibition is 5.11%.

As for `CC(=O)OCC1OC(n2cc(F)c(=O)[nH]c2=O)C(OC(C)=O)C1OC(C)=O` (configuration not stated), the inhibition was -1.38%.

Take `COc1ccccc1N1CCN(c2ccc(Cl)nn2)CC1`: the inhibition was 8.78%. The figure for `Cc1ccc(C(=O)N/C(=C\c2ccccc2)C(=O)NCCCn2ccnc2)cc1` is -1.23%; for `NC1=NC[C@@H](Cc2ccc(O)cc2)N1CCc1cccc2ccccc12` it is -7.1%. For `NCCCC[C@H]1CN=C(N)N1CCC12CC3CC(CC(C3)C1)C2` the value was 27.2%; for `NC1=NC[C@@H](Cc2ccc(O)cc2)N1CCC12CC3CC(CC(C3)C1)C2`, -4.88%; for `NC1=NC[C@H](Cc2ccc(O)cc2)N1CCc1cccc(F)c1`, -13.5%. As for `COc1ccccc1N1CCN(C(=O)Cn2nc(C(F)(F)F)c3c2CCC3)CC1`, the inhibition is -10.5%. For `COc1cccc(C(=O)Nc2ccc(NC(=O)Cc3ccccc3)cc2)c1` the value was -3.24%; for `CC(NCc1ccncc1)C12CC3CC(CC(C3)C1)C2` (configuration not stated), 2.47%.

Regarding `CC(CC12CC3CC(CC(C3)C1)C2)NCc1ccccc1O` (configuration not stated), the inhibition is 0.38%. On to `NS(=O)(=O)c1cccc(NC(=O)CC23CC4CC(C2)CC(CC(=O)Nc2cccc(S(N)(=O)=O)c2)(C4)C3)c1`, for which the inhibition was 4.03%. For `c1ccc(CNc2nc(-c3cccs3)nc3ccccc23)cc1` the value was -0.13%; for `c1ccc(-c2nc(NC3CCCC3)c3ccccc3n2)cc1`, 3.11%.

As to `c1ccc(CN2CCC(Nc3nc(-c4cccnc4)nc4ccccc34)CC2)cc1`, the inhibition is 1.57%.

As to `c1ccc(CN2CCC(Nc3ncnc4sccc34)CC2)cc1`, the inhibition is -4.42%. `O=C1N(CN2CCC3(CC2)OCCO3)c2ccccc2C12OCCCO2`: the inhibition is 1.71%.

As for `Cc1ccc(NC(=O)N2CCN(c3ncccc3C(F)(F)F)CC2)cc1`, the inhibition was 1.6%. Consider `C=CCNC(=O)C1CC(=O)N(c2ccc(OCc3ccccc3Cl)cc2)C1` (configuration not stated), for which the inhibition was 0.85%.

Take `COc1ccc(C2NC(=O)Cc3cc(OC)c(OC)cc32)cc1OC` (configuration not stated): the inhibition is -3.77%.
